Screening data: PubChem, National Center for Advancing Translational Sciences (NCATS)
TDP1 cell CPT – growth inhibition of DT40 Tdp1-/-;hTDP1 cells with camptothecin (screen for TDP1 inhibitors); Potency, µM (titrated, usually from 46.2 µM), hits mostly inhibitors; chicken DT40 Tdp1-/-;hTDP1 cells + 20 nM CPT, ATP luminescence, 48 h; AID 686979; 12% of 420,000 active; also: nearly all actives have a fitted effect of over 55% in size
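Chicken DT40 Tdp1-/- cells complemented with human TDP1, 400 cells/well, exposed to compounds plus 20 nM camptothecin for at least 48 h at 37 C; viability read as ATP content by CellTiter-Glo luminescence.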
DT40 TDP1 no CPT – qHTS for Inhibitors of human tyrosyl-DNA phosphodiesterase 1 (TDP1): qHTS in cells in absence of CPT. Potency, µM (titrated, usually from 46.2 µM), actives largely listed as inhibitors. DT40 Tdp1-/- hTDP1 cells, no CPT, ATP luminescence, 48 h. AID 686978, 2013. 15% of 420,000 active; also: nearly all actives have a fitted effect of over 55% in size
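Seeded 400 DT40-hTDP1 cells/well (vehicle DMSO, no 20 nM CPT); pinned compounds; ≥48 hr at 37 °C; CellTiter-Glo luminescence as viability measure.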
MCF10A rereplic – DNA re-replication induction in MCF 10a cells | MCF 10A DNA re-replication, Hoechst nuclear intensity, 48 h | Potency, µM (doses to about 46.1 µM), hits mostly activators | 2.9% of 350,000 active; also: nearly all actives have a fitted effect of over 50% in size
BCR signal inh – blocks chronic active B-cell receptor signaling. ABC-DLBCL IkBa-CBG/CBR reporter, luminescence ratio, 4 h. Potency, µM (titrated, usually from 46.1 µM), hits mostly inhibitors. 0.05% of 340,000 active. AID 493014; active = well fitted inhibition curve with a large enough effect in the signal ratio, with a control signal flat, not every such curve was filed as active; inconclusive = small, poorly fitted or top-dose-only effect, or effect the other way, or a change in a side signal; the % refers to the signal ratio
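Compounds up to 46 uM were incubated four hours with TMD8 cells whose green CBG68 luciferase is fused to IkappaBalpha; red CBR luminescence normalised the signal, and concentration-effect curves were fitted to fusion, red and ratio data.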
SW480 rerep – inducers of DNA re-replication in SW480 colon cancer cells. SW480 DNA re-replication, Hoechst DNA content imaging, 48 h. Potency, µM (highest dose often 46.1 µM), actives largely listed as activators. 1.8% of 340,000 active; also: nearly all actives have a fitted effect of over 55% in size
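250 cells/well; 23 nL cpd via pin tool; 48 hr, 37 C, 5% CO2; Hoechst 40 min; imager read of total nuclear intensity, ex 405/em 500-530 nm.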
IL-1B inflam inh – blocks inflammasome-driven IL-1 beta release | THP-1 LPS/ATP IL-1B secretion, AlphaLISA, 16 h; hits give low values | activity change, % at 57.5 µM | 4.7% of 360,000 active | AID 743279; in the data active = activity change below about -50%; inconclusive = mostly about -30% to -49%
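THP-1 cells pretreated 1 hr with compounds (up to 57.5 uM final), then stimulated with LPS (250 ng/mL final) plus ATP (1.25 mM final); secreted IL-1B measured by AlphaLISA after 16 hr, decreased signal indicating inhibition.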
Numbers stand for hits; . = inactive; ? = inconclusive; / = not tested or not shown; ! = not active in a repeat; [ ] = remark or other dose. Rows were chosen to be rich in hits. Some 19% of all compounds tested hit in one or more screens of this group. Unless noted, calls follow the shape of the dose curve; as a rule, active = well fitted curve in the direction sought with a large enough effect; inconclusive = small, poorly fitted or top-dose-only effect, or another doubt; inactive = no such curve, though single readings can be large; an effect the other way counts as inactive or inconclusive.

SMILES	TDP1 cell CPT	DT40 TDP1 no CPT	MCF10A rereplic	BCR signal inh	SW480 rerep	IL-1B inflam inh
Nc1nc(N)c2nc(CNc3ccc(C(=O)N[C@@H](CCC(=O)O)C(=O)O)cc3)cnc2n1	?	16µM	/	/	/	/
CN(C)CC/C=C1\c2ccccc2Sc2ccc(Cl)cc21	24µM	21µM	?	?	?	-57
COCCCn1c(=O)/c(=C\c2ccccc2OC(F)F)s/c1=C(/C#N)C(=O)NCCOC	.	.	14.6µM	.	?	.
Cc1ccc(S(=O)(=O)NN=Cc2cc(Cl)ccc2O)cc1	.	.	?	/	.	.
CCN(CC)c1ccc(CN(C)CCc2ccc(OC)c(OC)c2)cc1	23µM	?	.	.	.	.
CC(C)CCON=O	.	.	.	/	.	/
O=[N+]([O-])c1ccc(N(CCO)CCO)c2c1no[n+]2[O-]	0.092µM	0.16µM	/	/	/	-103
NC(C(=O)O)c1cc(=O)[nH]o1 (configuration not stated)	.	.	.	.	.	.
COc1cccc(CN2CCC(n3nccc3NC(=O)CCOc3ccccc3)CC2)c1O	?	.	.	/	.	.
O=C1OC(c2ccc(O)c(S(=O)(=O)O)c2)(c2ccc(O)c(S(=O)(=O)O)c2)c2c(Br)c(Br)c(Br)c(Br)c21	.	.	.	/	.	/
CNC(=O)O/N=C/C(C)(C)S(C)=O (configuration not stated)	.	.	/	/	/	/
COc1ccc(OC)c(CN2CCCC(C(=O)c3sccc3C)C2)c1 (configuration not stated)	?	?	.	.	.	?
O=C1NC(=O)C(CCc2ccncc2)(CCc2ccncc2)C(=O)N1Cc1ccc(F)cc1	15µM	?	.	.	.	.
O=C(CN1CCCC1)Nc1ccc(Cl)cc1C(=O)c1ccccc1	?	.	.	.	.	.
O=C1NC(=O)C(=Cc2ccc(Sc3ccccc3)o2)C(=O)N1	?	15µM	?	?	?	-100
O=c1c2ccccc2nc(/C=C/c2ccc3c(c2)OCO3)n1-c1ccccc1	?	23.1µM	?	?	?	.
COc1cc([C@@H]2c3cc4c(cc3[C@@H](O)[C@H]3COC(=O)[C@H]23)OCO4)cc(OC)c1O	0.1µM	0.11µM	/	/	/	/
Cc1cc(C(=O)CSc2nc(N)cc(=O)[nH]2)c(C)n1CCc1ccc(F)cc1	18µM	12µM	.	?	.[9.22 µM]	.
O=P(Oc1ccccc1)(Oc1ccccc1)N1CCN(c2ccc(F)cc2)CC1	?	?	?	?	.	.
CSc1ccc(CN2CCN(C(=O)Cc3ccccc3)CC2)cc1	?	.	.	/	?	.
COc1ccc([N+](=O)[O-])cc1NC(=O)Nc1ccc(OC)c(OC)c1	?	?	.	?	.	-85
Cc1noc(C)c1C(=O)N1CCC[C@@]2(CCN(CC(C)C)C2)C1	.	.	/	/	/	/
O=P(Oc1ccc(Cl)cc1)(N1CC1)N1CC1	6.5µM	?	.	/	.	.
COc1cccc(-n2c(C)nc3ccccc3c2=O)c1	.	.	.	.	.	.
COc1cc(CN2CCN(c3cc(C)ccc3C)CC2)ccc1O	7.3µM	7.3µM	.	.	.	.
SMILES	TDP1 cell CPT	DT40 TDP1 no CPT	MCF10A rereplic	BCR signal inh	SW480 rerep	IL-1B inflam inh
CN(C)CCC=C1c2ccccc2CCc2ccccc21	24µM!	27µM!	?	?	?	?
O=C(CN1CCCCC1)c1ccccc1	.	.	/	/	/	/
CCCCCn1c(NC(=O)c2ccco2)c(C(=O)OCC)c2nc3ccccc3nc21	21µM	16µM	5.8µM	?	3.7µM	-101
CC12CCC3c4ccc(O)c([N+](=O)[O-])c4CCC3C1CCC2=O (configuration not stated)	?	?	/	/	/	.
CC(=O)OCC(=O)[C@H]1CC[C@H]2[C@@H]3CC[C@H]4C[C@H](O)CC[C@]4(C)[C@H]3C(=O)C[C@]12C	.	.	.	.	.	.
COc1ccc(-n2c(=O)[nH]c3ccccc3c2=O)c(OC)c1	.	.	.	.	.	.
N#Cc1c(Cl)nc(Cl)c2c1CCN(Cc1ccccc1)C2	?	16µM	?	?	.	/
CSCCC(c1nnnn1-c1c(C)cccc1C)N1CCC2(CC1)C(=O)NCN2c1ccccc1 (configuration not stated)	23µM	?	/	/	/	?
Cc1oc(-c2ccccc2)nc1CN1C(=O)CN=C(c2ccccc2)c2ccccc21	18µM	?	.	.	.	.
COCC(=O)N1CCC2(CCCN(Cc3ccncc3)C2)CC1	.	.	/	/	/	/
CC(O)CN1CCN(CC(=O)[O-])CCN(CC(=O)[O-])CCN(CC(=O)[O-])CC1.[Gd+3] (configuration not stated)	.	.	/	/	/	/
CC[C@@H](C(=O)[C@@H](C)[C@@H](O)[C@H](C)[C@@H]1O[C@@H]([C@@H](CC)C(=O)O)CC[C@@H]1C)[C@H]1O[C@]2(C=C[C@@H](O)[C@]3(CC[C@@](C)([C@H]4CC[C@](O)(CC)[C@H](C)O4)O3)O2)[C@H](C)C[C@@H]1C	0.58µM	0.52µM	?	/	?	-111
CCOc1ccc(NC(=S)NC2CC3CCC(C2)N3Cc2ccco2)cc1 (configuration not stated)	?	?	.	.	.	.
O=C(NCC1=C(c2ccc3ccccc3c2)C[C@@H]2CC[C@H]1N2Cc1ccco1)c1cccnc1	.	?	/	/	/	.
COC(=O)C1=C(c2ccc(OC(F)(F)F)cc2)C[C@@H]2CC[C@H]1N2C(=O)NC(C)C	16µM	21µM	.	.	.	.
CCOC(=O)C1(c2ccccc2)CCN(CC(=O)Nc2ccc(C)cc2)CC1	?	?	.	.	?	.
CCCCn1c(C)c(C(=O)O)c2cc(OC)ccc21	.	.	.	.	.	.
CCCNC(=O)N1[C@H]2CC[C@@H]1C(C(=O)OC)=C(c1ccc(C(C)=O)cc1)C2	.	.	.	.	.	.
COc1ccc(-n2c(=S)[nH]c3c(sc(=S)n3-c3ccccc3)c2=O)c(OC)c1	21µM	16µM	.	.	.	.
CC(C)(c1ccc(OCC2CO2)cc1)c1ccc(OCC2CO2)cc1 (configuration not stated)	6.5µM	6.5µM	/	/	/	/
